Several values for one entry are separate records, joined by “and”; a condition that tells them apart may be missing. Identical values can stand only once. About 2,000 (36%) of roughly 5,500 compounds were called active. Roughly 18% stayed inconclusive and do not appear here. No stated cut-off is given here; in the data, active means normalized growth mostly below about 0.91 (no sharp cut-off); inconclusive means no clear call, values can overlap the other calls; inactive means mostly above about 0.92. This is one part of the list.
Experiment: chemical genetic growth profiling, strain panel (AID 1159580);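 further: tested at 20 µM; growth read once vehicle control cultures reached saturation at 30 °C; 1 = growth at the plate median or of vehicle wells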
Conditions: S. cerevisiae deletion strains, growth OD

Measured: normalized growth

CC(C)=CCc1c(O)cc2occ(-c3ccc4c(c3)OCO4)c(=O)c2c1O
0.984 (inactive) and 0.838 (active): locus YJL095W, strain BCK1, stronger effect = lower value
active: locus YAL026C, strain drs2, stronger effect = lower value 0.865 | locus YBL061C, strain skt5, stronger effect = lower value 0.864 | locus YBR009C, strain hhf1, stronger effect = lower value 0.819 | locus YBR023C, strain chs3, stronger effect = lower value 0.855 | locus YCL016C, strain dcc1, stronger effect = lower value 0.872 | locus YCL061C, strain MRC1, stronger effect = lower value 0.909 | locus YCL069W, strain vba3, stronger effect = lower value 0.888 | locus YDR297W, strain sur2, stronger effect = lower value 0.911 | locus YDR335W, strain msn5, stronger effect = lower value 0.917 | locus YDR392W, strain spt3, stronger effect = lower value 0.67 | locus YER015W, strain faa2, stronger effect = lower value 0.876 | locus YGL253W, strain hxk2, stronger effect = lower value 0.814 | locus YHR013C, strain ard1, stronger effect = lower value 1.17 [resistant] | locus YHR027C, strain rpn1, stronger effect = lower value 0.805 | locus YHR079C, strain IRE1, stronger effect = lower value 0.8 | locus YHR142W, strain chs7, stronger effect = lower value 0.74 | locus YJL166W, strain qcr8, stronger effect = lower value 0.862
inactive: locus YAL013W, strain DEP1, stronger effect = lower value 1.01 | locus YAL021C, strain ccr4, stronger effect = lower value 1.05 | locus YAL030W, strain snc1, stronger effect = lower value 0.996 | locus YBR021W, strain FUR4, stronger effect = lower value 0.991 | locus YBR171W, strain sec66, stronger effect = lower value 0.981 | locus YBR229C, strain ROT2, stronger effect = lower value 1.02 | locus YBR231C, strain swc5, stronger effect = lower value 0.929 | locus YBR279W, strain paf1, stronger effect = lower value 0.993 | locus YCL011C, strain gbp2, stronger effect = lower value 0.909 | locus YCL029C, strain bik1, stronger effect = lower value 1.03 | locus YCR088W, strain abp1, stronger effect = lower value 0.998 | locus YDL005C, strain med2, stronger effect = lower value 0.993 | locus YDL035C, strain GPR1, stronger effect = lower value 1.01 | locus YDL040C, strain nat1, stronger effect = lower value 1 | locus YDL074C, strain BRE1, stronger effect = lower value 1.03 | locus YDL101C, strain DUN1, stronger effect = lower value 1.01 | locus YDL134C, strain PPH21, stronger effect = lower value 1.01 | locus YDL185W, strain tfp1, stronger effect = lower value 1.03 | locus YDL192W, strain arf1, stronger effect = lower value 1.03 | locus YDR001C, strain nth1, stronger effect = lower value 1.01 | locus YDR069C, strain doa4, stronger effect = lower value 0.957 | locus YDR101C, strain arx1, stronger effect = lower value 1.01 | locus YDR137W, strain rgp1, stronger effect = lower value 0.897 | locus YDR150W, strain NUM1, stronger effect = lower value 1 | locus YDR159W, strain sac3, stronger effect = lower value 0.888 | locus YDR162C, strain NBP2, stronger effect = lower value 1.01 | locus YDR195W, strain ref2 0.937 | locus YDR318W, strain mcm21, stronger effect = lower value 1.02 | locus YDR334W, strain swr1, stronger effect = lower value 0.967 | locus YDR388W, stronger effect = lower value 1.02 | locus YDR502C, strain sam2, stronger effect = lower value 1.01 | locus YEL003W, strain gim4, stronger effect = lower value 0.932 | locus YEL037C, strain rad23, stronger effect = lower value 0.994 | locus YEL061C, strain CIN8 (second series), stronger effect = lower value 0.997 | locus YEL061C, strain CIN8, stronger effect = lower value 1.01 | locus YER016W, strain bim1, stronger effect = lower value 0.997 | locus YER110C, stronger effect = lower value 1.05 | locus YER111C, strain swi4, stronger effect = lower value 1.02 | locus YER155C, strain BEM2 (second series), stronger effect = lower value 0.911 | locus YER155C, strain BEM2, stronger effect = lower value 1.01 | locus YER167W, strain BCK2, stronger effect = lower value 1.02 | locus YFR010W, strain ubp6, stronger effect = lower value 0.92 | locus YGL078C, strain dbp3, stronger effect = lower value 1.03 | locus YGL086W, strain mad1, stronger effect = lower value 1.05 | locus YGL167C, strain pmr1, stronger effect = lower value 1 | locus YGL173C, strain kem1, stronger effect = lower value 0.921 | locus YGL227W, strain vid30, stronger effect = lower value 0.972 | locus YGL240W, strain doc1, stronger effect = lower value 0.944 | locus YGL248W, strain PDE1, stronger effect = lower value 1.02 | locus YGR078C, strain PAC10, stronger effect = lower value 0.997 | locus YGR135W, strain pre9, stronger effect = lower value 0.993 | locus YGR229C, strain SMI1, stronger effect = lower value 0.983 | locus YGR252W, strain gcn5, stronger effect = lower value 1.03 | locus YHR079C, strain IRE1 (second series), stronger effect = lower value 1.03 | locus YHR094C, strain hxt1, stronger effect = lower value 1.03 | locus YHR129C, strain ARP1, stronger effect = lower value 1.01 | locus YHR200W, strain rpn10, stronger effect = lower value 1.02 | locus YIL066C, strain RNR3, stronger effect = lower value 1.01 | locus YIL073C, strain SPO22, stronger effect = lower value 1.05 | locus YIL125W, strain kgd1, stronger effect = lower value 1.03 | locus YIR030C, strain dcg1, stronger effect = lower value 1.02 | locus YJL092W, strain hpr5, stronger effect = lower value 0.962 | locus YJL095W, strain BCK1 (second series), stronger effect = lower value 0.946 | locus YJL115W, strain asf1, stronger effect = lower value 1.01 | locus YJL129C, strain trk1, stronger effect = lower value 0.923 | locus YJL134W, strain LCB3, stronger effect = lower value 1.01 | locus YJL154C, strain vps35, stronger effect = lower value 1 | locus YJL164C, strain tpk1, stronger effect = lower value 0.943 | locus YJL168C, strain set2, stronger effect = lower value 1.02 | locus YJL187C, strain SWE1 (second series), stronger effect = lower value 1.01 | locus YJL187C, strain SWE1, stronger effect = lower value 1 | locus YJR043C, strain POL32, stronger effect = lower value 0.994
1.01 (inactive) and 0.843 (active): locus YHR030C, strain SLT2, stronger effect = lower value

Source: PubChem BioAssay AID1159580 (chemical genetic matrix, 2015)
